Laboratory results published in PubChem BioAssay (NCI).
“And” between values parts separate entries of the source, which are not always exact repeats. Equal values may be shown once. About 79,000 compounds went through this panel and 15% of them were active in at least one assay; those are over-represented in the sample as a whole. Values without a mark were called inactive. The source made the active and inactive calls. Rule as the data show it: active = growth inhibition above about 70%; inactive = the rest.

How the values were obtained:
[1] = NCI Yeast Anticancer Drug Screen. Data for the rad50 strain (AID 155);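 also: 0% = growth of vehicle-only cultures of the same strain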; details: S. cerevisiae rad50 strain growth inhibition; at 50.0 µM; stronger effect = higher value
Method in brief: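 Readout: growth inhibition relative to vehicle-treated cultures. Compound exposure was carried out in a genetically defined yeast strain deficient in DNA damage repair.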

[2] = NCI Yeast Anticancer Drug Screen. Data for the mec2-1 strain (AID 157); details: S. cerevisiae mec2-1 strain, at 50.0 µM, stronger effect = higher value
Method in brief: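 Each compound was tested on mec2-1 yeast, a strain altered in DNA damage repair or cell cycle control. Growth inhibition is reported relative to vehicle.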

[3] = NCI Yeast Anticancer Drug Screen. Data for the sgs1 mgt1 strain (AID 161);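 also: 0% = growth of cultures given vehicle only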; details: S. cerevisiae sgs1 mgt1 strain, at 50.0 µM, stronger effect = higher value
Method in brief: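 Test agents were incubated with a DNA-repair-mutant yeast strain. Growth was then read and compared against vehicle-treated controls.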

[4] = NCI Yeast Anticancer Drug Screen. Data for the cln2 rad14 strain (AID 165);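 also: 0% = growth equal to vehicle treated cultures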; details: S. cerevisiae cln2 rad14 strain, at 50.0 µM, stronger effect = higher value
Method in brief: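 Test compounds were added to cln2 rad14 yeast cultures; inhibition of growth was then determined by comparison with vehicle treatment.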

[5] = NCI Yeast Anticancer Drug Screen. Data for the bub3 strain (AID 167); details: S. cerevisiae bub3 mutant strain, at 50.0 µM, stronger effect = higher value
Method in brief: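 Readout: yeast growth inhibition, expressed relative to vehicle-only wells. The test organism is a mutant strain from a panel with lesions in DNA repair or checkpoint genes.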

[6] = NCI Yeast Anticancer Drug Screen. Data for the mlh1 rad18 strain (AID 175); details: S. cerevisiae mlh1 rad18 strain growth inhibition; at 50.0 µM; stronger effect = higher value
Method in brief: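 Inhibition values reflect reduced growth of mutant yeast versus vehicle-treated controls following compound exposure; the mutations affect DNA damage repair.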

SMILES	growth inhibition [1]	growth inhibition [2]	growth inhibition [3]	growth inhibition [4]	growth inhibition [5]	growth inhibition [6]
CCCC1NCCOC1(O)c1ccccc1 (stereo unspecified)	-11.2%	-8.35%	-1%	-16.4%	3.35%	-33.8%
CN1CN(c2ccccc2)C2(CCN(CC(C)(c3ccc(F)cc3)C3OCCCO3)CC2)C1=O (stereo unspecified)	-22.9%	-18.9%	-21.9%	-5.3%	-27.1%	8.95%
c1ccc(N2CCNCC2)nc1	-6.4%	-4.3%	9.2%	6.9%	8.25%	0.15%
C/C=C/C(C)C1(CC)C(=O)NC(=S)NC1=O (stereo unspecified)	8.8%	9.65%	9%	10.6%	-11.3%	-13.1%
CCCCCCCCCCCCBr	10.7%	-7.4%	-5.1%	-12.7%	-10.3%	-1.05%
CCN1CC2(C)CCC(OC)C34C5CC6CCC(O)(C5C(=O)O6)C(C(O)C23)C14 (stereo unspecified)	-9.45%	-44%	2%	-0.5%	-34.1%	-57.7%
CCCCC(Br)C(=O)OCC (stereo unspecified)	26.1%	6.55%	-26.5%	-11.6%	10.9%	11.8%
CCN(CCCl)c1cc(C(=O)NCCCN(C)CCCNC(=O)c2cc(N(CC)CCCl)c([N+](=O)[O-])cc2[N+](=O)[O-])c([N+](=O)[O-])cc1[N+](=O)[O-]	-4.75%	-2.9%	-17%	-4.05%	-2.2%	-9%
CCCCOP(=O)(NCCOC)OCCCC	-0.05%	8.05%	-3.1%	6.9%	5.25%	10.2%
CCOP(=O)(CCC[N+](=O)[O-])OCC	-12.1%	-11.9%	-18.7%	-15.8%	1.35%	-7.65%
CN1CN(c2ccccc2)C2(CCN(CCCSc3ccccc3NC(=O)/C=C/c3ccccc3)CC2)C1=O	20%	-3.95%	18.8%	18.9%	41.3%	34.2%
CC12CC[C]([Hg][I])(CC1)C2(C)C	96.5% (active)	98.6% (active)	99.8% (active)	4.3%	74.9% (active)	84.8% (active)
O=C(NCC(O)CO)c1cc([N+](=O)[O-])cc([N+](=O)[O-])c1N(CCCl)CCCl (stereo unspecified)	31.8%	19.8%	28.7%	2.05%	13.9%	12.6%
O=C(Oc1ccc(S(=O)(=O)F)cc1Cl)c1ccc([N+](=O)[O-])cc1	92.5% (active)	68%	94.7% (active)	92.8% (active)	60%	93.7% (active)
CC[n+]1c(C)n(-c2ccccc2)c(=O)c2ccccc21	-0.3%	-6.85%	4.75%	18.2%	-10.9%	6.25%
O=C(CN1CCOCC1)c1ccc2ccccc2c1	10.1%	2.05%	8.4%	-14.4%	17%	9.85%
ClCC1CCN(CCc2ccccc2)CC1	-5.5%	13.8%	8.65%	-36.6%	-17.8%	9.65%
CC1=CC(=O)C=CC1=Nc1ccc(N(CCCl)CCCl)cc1	22.4%	11.2%	6.65%	2.95%	-1.45%	-5.25%
CC(NC1=NCCO1)c1cccs1 (stereo unspecified)	12.2%	-2.15%	-20.1%	25.9%	15.7%	-12.9%
Cc1ccc(N)c(C)c1	-2.05%	-5.65%	-1.5%	-3.8%	3.2%	-13.2%
O=C(CCl)NC1CCCCC1	9.7%	-8.45%	7.15%	-4.25%	10.9%	-6.45%

SMILES	growth inhibition [1]	growth inhibition [2]	growth inhibition [3]	growth inhibition [4]	growth inhibition [5]	growth inhibition [6]
Cc1csc2n/c(=N/[N+](=O)[O-])sn12	51.5%	26.9%	46.8%	-12.5%	50.4%	44.1%
CN(C)CCC(C)(C#N)c1ccccc1 (stereo unspecified)	8.9%	5.7%	-4.8%	-7.05%	13.9%	21.1%
COc1ccc(CCNCc2ccc3ccccc3n2)cc1OC	-0.35%	-10.5%	7.2%	-16.4%	-11.5%	7.5%
Cc1ccc(C2=NOP(c3ccccc3)(c3ccccc3)(c3ccccc3)C2)cc1	19.5%	2.7%	39%	-37.8%	23.6%	23.9%
CC(C)Oc1ccccc1OC(=O)N(C)C=O	-15.9%	-2.7%	-6.8%	-18%	-17.3%	-15.4%
NCC(O)c1ccc2c(c1)OCO2 (stereo unspecified)	-48.8%	-12.7%	-11.3%	-31.4%	-1.4%	-8.65%
Oc1cc(Br)c(O)c(Br)c1	10.3%	42.8%	29.9%	-11%	36.4%	41.8%
C[C@]12CC[C@H]3[C@@H](CCC4=CC(=O)CC[C@@]43C)[C@@H]1CC[C@@H]2OC(=O)c1cccc2c(=O)c3ccccc3[nH]c12	30.6%	73% (active)	82.1% (active)	34.2%	71.2% (active)	4.1%
COP(=O)(OC)OC.COP(=O)(OC)OC.COP(=O)(OC)OC.COP(=O)(OC)OC.COP(=O)(OC)OC.COP(=O)(OC)OC.[Mn+2].[O-][Cl+3]([O-])([O-])O	43%	-35%	-17.1%	-14.9%	-18.2%	-9%
C=CC(=O)NCO	-3.9%	15.2%	-1.4%	-20.4%	3.6%	-12.3%
O=C(CS(=O)(=O)O)Nc1ccccc1	36.8%	11.9%	27.9%	14.7%	17.1%	22.2%
CC(=O)OC1CC2(O)C(CCC3(C)C(c4ccc(=O)oc4)CCC32O)C2(C)C1=CC(O)C1OC12 (stereo unspecified)	3.95%	6.85%	-12.4%	-1.7%	-2%	-13.9%
CCCCCC[C@@H](O)[C@@H]1C2=C(C[C@H]([C@H](O)[C@@H]3CC=CC(=O)O3)CC3=C(C(=O)OC3=O)[C@@H]1O)C(=O)OC2=O	20.6%	2.75%	26.7%	9.5%	16.7%	19.6%
O=P(Oc1ccccc1)(Oc1ccccc1)N(CCCl)CCCl	0.2%	9.55%	-8.35%	-11.9%	-19.2%	-37.6%
CC(C)C1CN1CC(O)Cn1ccnc1[N+](=O)[O-] (stereo unspecified)	-15.2%	-17.8%	-19.1%	0%	7.35%	-19.2%
CC1(C)OCC(C2NC2C2COC(C)(C)O2)O1 (stereo unspecified)	-4.55%	-6.85%	-11.1%	-40.4%	-10.9%	6.5%
CC(CCF)C(N)C(=O)O (stereo unspecified)	1.8% and -0.7%	28.9% and 5.4%	28.9% and -9.4%	-0.8% and -0.2%	43% and 20.7%	19.5% and -7.8%
CC(C)NC(C)C(C)c1ccccc1 (stereo unspecified)	5.95%	-3.15%	0.1%	-11.9%	-10.2%	11%
CCN(CCCl)c1ccc(NC(=O)c2cc(C(=O)NCCN(C)C)cc(C(=O)Nc3ccc(N(CC)CCCl)cc3)c2)cc1	35%	-23.9%	-15.8%	2.95%	-1.4%	12.5%
N.N.N.N.N.N.[I-].[Os]	23.5%	1.45%	5.4%	7.6%	1.25%	-2%
